# Test results taken from paper PMC4552634, “A New Set of Chemical Starting Points with Plasmodium falciparum Transmission-Blocking Potential for Antimalarial Drug Discovery” (PLoS ONE, 2015).
# The whole screen tested about 13,000 compounds, of which about 3,200 (25%) showed an effect of 50% or more. This is one part of the list.
# Test system: P. falciparum stage V gametocytes
# Parameters: BacTiter-Glo ATP luminescence viability of purified stage V gametocytes in 384-well plates, per cent inhibition versus DMSO
# Details: 48 h, 5 µM; inhibitor
row,Structure (SMILES),% Inhibition [%]
1,COc1ccc(CNC2CCN(C)CC2)cc1-c1ccc(S(=O)(=O)NCc2ccccc2)cc1 [TCMDC-132244],110.3
2,COc1cccc(C(=O)C2CC2CN2CC=C(c3c(C)[nH]c4ccccc34)CC2)c1 (stereo not shown) [TCMDC-136874],78.13
3,CCCCN=C(N)c1ccc(OCCCCCOc2ccc(C(N)=NCCCC)cc2)cc1 [TCMDC-137617],33.37
4,CS(=O)(=O)c1ccc(CNCc2cccc(-c3ccc(-c4nc5ccc(C(F)(F)F)cc5[nH]4)cc3)c2)cc1 [TCMDC-132902],-71.66
5,Cc1ccccc1CNCC(O)c1cccc(C(F)(F)F)c1 (stereo not shown) [TCMDC-140393],2.038
6,COc1ccc(C2CC(c3cccs3)=NN2C(=O)CNc2ccccc2F)cc1OC (stereo not shown) [TCMDC-123552],-9.982
7,CCCS(=O)(=O)c1nc(S(=O)(=O)c2ccc(Cl)cc2)c(N2CCCCC2)s1 [TCMDC-124768],-49.43
8,Cc1nc(NC2=NCN(CCCN3CCOCC3)CN2)nc2c(C)cccc12 [TCMDC-125086],47.98
9,Cc1ccc(Nc2nc(C)cc(N3CCN(c4ccccc4)CC3)n2)cc1 [TCMDC-125308],-56.11
10,O=C(NCCCN1CCC(N2CCCCC2)CC1)C1=Cc2cc(Br)ccc2OC1 [TCMDC-124696],29.02
11,O=C(NCCCCN1CCC(c2ccc3c(c2OCc2ccncc2)CCCC3)CC1)c1ccc(-c2ccc(C(F)(F)F)cc2)cc1 [TCMDC-138733],60.19
12,COc1ccc(C(=O)Nc2ccc3nc(N4CCCCC4)cc(C)c3c2)cc1OC [TCMDC-124422],4.122
13,CC1(C)N=C(N)N=C(N)N1OCCCOc1ccc(N)cc1 [TCMDC-131698],-10.87
14,Cc1ccc(N)cc1-c1nc(NC2CC(C)(C)NC(C)(C)C2)nc2c1ccc(=O)n2-c1c(F)cccc1F [TCMDC-135790],57.86
15,CCC(=C(CC)c1ccc(O)c(CNC2CCCCC2)c1)c1ccc(O)c(CNC2CCCCC2)c1 [TCMDC-137481],84.66
16,Cc1cc(NC(=O)Nc2cccc(N(C)C)c2)c2ccccc2n1 [TCMDC-138955],-40.58
17,COc1cc(OC)cc(C(=O)Nc2cccc(-c3cn4ccc(C)cc4n3)c2)c1 [TCMDC-124622],4
18,CCC1N=C(N)N=C(N)N1OCc1cccc2ccccc12 (stereo not drawn) [TCMDC-131592],22.21
19,COc1ccc(-c2nc(NC(=O)CS(=O)(=O)c3ccccc3)sc2C)cc1 [TCMDC-123525],48.52
